A selection: hits, their analogues and other compounds. The true share with any hit is near 17%.
ClpP mod: qHTS Assay for Activators of ClpP; purified B. subtilis ClpP, FRET peptide cleavage, 20 min; Potency, µM (doses to about 57.5 µM); actives 1.9% (n = 340,000); ATP-dependent Clp protease proteolytic subunit (Bacillus subtilis (strain 168)), P80244; active = well fitted falling curve with a large enough effect; inconclusive = small, poorly fitted or top-dose-only effect; inactive = no such curve, though single readings can be large or run the other way; also: the source files actives as falling curves though it sought activators and does not explain the sign; nearly all actives have a fitted effect of over 65% in size
Target sequence (P80244 whole entry, looked up): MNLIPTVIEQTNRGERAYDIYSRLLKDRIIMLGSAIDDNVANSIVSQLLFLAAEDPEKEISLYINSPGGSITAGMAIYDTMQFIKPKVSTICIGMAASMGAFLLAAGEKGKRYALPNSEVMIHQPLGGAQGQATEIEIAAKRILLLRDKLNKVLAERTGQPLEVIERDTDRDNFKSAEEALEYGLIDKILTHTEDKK
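FRET quenching reversal measured ClpP activation: 10 microg/mL B. subtilis ClpP at pH 8 with the FRET-FV decapeptide, read at 430 nm after 320 nm excitation. The 20-min minus 0-min signal was scaled between DMSO/no-enzyme wells and ADEP (5.8 microM final).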
DT40 TDP1 no CPT: qHTS for Inhibitors of human tyrosyl-DNA phosphodiesterase 1 (TDP1): qHTS in cells in absence of CPT; DT40 Tdp1-/- hTDP1 cells, no CPT, ATP luminescence, 48 h; actives 15% (n = 420,000); Potency, µM (doses to about 46.2 µM), hits mostly inhibitors; also: nearly all actives have a fitted effect of over 55% in size
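Chicken DT40 Tdp1-/- cells stably complemented with human TDP1 were seeded at 400 cells/well with DMSO in place of 20 nM camptothecin. After compound pinning, cells grew at least 48 hr at 37 °C; viability read by CellTiter-Glo luminescence.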
TDP1 block: qHTS Assay for Inhibitors of Tyrosyl-DNA Phosphodiesterase (TDP1); Tyrosyl-DNA phosphodiesterase 1 (Homo sapiens), Q9NUW8; actives 0.28% (n = 350,000); recombinant TDP1, AlphaScreen DNA substrate cleavage; Potency, µM (titrated, usually from 130 µM), usual class: inhibitors; also: nearly all actives have a fitted effect of over 40% in size
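Here, a 5' biotin and 3' phosphotyrosine-FITC DNA oligonucleotide reports Tdp1 activity: intact substrate bridges AlphaScreen beads, while cleavage leaves a 3' phosphate and drops signal. All incubations at room temperature.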
DT40 TDP1 CPT: qHTS for Inhibitors of human tyrosyl-DNA phosphodiesterase 1 (TDP1): qHTS in cells in presence of CPT | chicken DT40 Tdp1-/-;hTDP1 cells + 20 nM CPT, ATP luminescence, 48 h | Potency, µM (titrated, usually from 46.2 µM), most hits filed as inhibitors | actives 12% (n = 420,000) | AID 686979, 2013; also: nearly all actives have a fitted effect of over 55% in size
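Chicken DT40 Tdp1-/- cells complemented with human TDP1, 400 cells/well, exposed to compounds plus 20 nM camptothecin for at least 48 h at 37 C; viability read as ATP content by CellTiter-Glo luminescence.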
Of the large screens only hits and unclear results are named; the others gave an inactive call. Unless noted, calls follow the shape of the dose curve; as a rule, active = well fitted curve in the direction sought with a large enough effect; inconclusive = small, poorly fitted or top-dose-only effect, or another doubt; inactive = no such curve, though single readings can be large; an effect the other way counts as inactive or inconclusive.

Cc1nc2c(=O)[nH]n(C)c2nc1C	none (no result: TDP1 block)
Cn1c(=O)c(-c2ccc(F)cc2)nc2cnc(OCc3ccccc3)nc21	none (no result: ClpP mod, TDP1 block)
CCC1(CC)C(=O)N(c2ccccc2)C(=N)N(c2ccccc2)C1=O	none (no result: TDP1 block)
O/N=C/c1ccccc1Oc1ccccc1	none
Cc1onc(-c2ccccc2)c1C(=O)Nc1ncc([N+](=O)[O-])s1	DT40 TDP1 no CPT 21µM, DT40 TDP1 CPT 23µM (no result: ClpP mod, TDP1 block)
NC(Cc1ccccc1)c1csc(Nc2nccc(C(F)(F)F)n2)n1 (stereo not given)	DT40 TDP1 no CPT 20.6µM, DT40 TDP1 CPT 16.4µM (no result: TDP1 block)
CCN1CCc2c(sc(N)c2C(N)=O)C1	ClpP mod 14.1µM, DT40 TDP1 no CPT 23.1µM, DT40 TDP1 CPT inconclusive
COc1ccc(F)cc1C1=CC(=O)C[C@H](c2ccc3c(c2)OCO3)C1	DT40 TDP1 no CPT 13µM, DT40 TDP1 CPT 9.2µM
CCN(CC)CCCC(C)n1c(-c2ccccc2)nc2c(N3CCOCC3)nc(C)nc21 (stereo not given)	none (no result: ClpP mod, DT40 TDP1 no CPT, DT40 TDP1 CPT)
O=C(CSc1nnc(NC(=O)c2ccccc2F)s1)NCc1ccco1	DT40 TDP1 no CPT inconclusive
Cc1cccc(C)c1NC(=O)CNC(=O)c1ccccc1	none (no result: ClpP mod)
Cc1ccc(C)c(Cn2c3ccccc3c3cnn(CC(=O)NCc4ccccc4)c(=O)c32)c1	ClpP mod inconclusive, DT40 TDP1 no CPT 21µM, DT40 TDP1 CPT 23µM
NC(Cc1ccc(Cl)cc1)c1csc(Nc2nccc(C(F)(F)F)n2)n1 (stereo not given)	DT40 TDP1 no CPT inconclusive, DT40 TDP1 CPT inconclusive (no result: TDP1 block)
CCOc1ccc(NC(=O)CSc2cn(CC(=O)N3CCCCCC3)c3ccccc23)cc1	DT40 TDP1 no CPT inconclusive, DT40 TDP1 CPT 23µM
CCN(C[C@H]1N[C@@](Cc2ccccc2)(C(=O)OC)[C@H]2C(=O)N(C)C(=O)[C@@H]12)S(=O)(=O)c1ccc(C(F)(F)F)cc1	DT40 TDP1 no CPT 18.4µM, DT40 TDP1 CPT 23.1µM
N#CCSc1ncnc2sc3c(c12)CCC3	none
CSCCC(NC(=O)COc1ccccc1)C(=O)N1CCOCC1 (stereo not given)	none
COc1cc(Cl)c(C)cc1NC(=O)C(OC(=O)CNC(=O)c1ccccc1)c1ccccc1 (stereo not given)	none (no result: ClpP mod, DT40 TDP1 no CPT, DT40 TDP1 CPT)
Cc1c(Cl)c([N+](=O)[O-])nn1CCCC(=O)NC1CCCCC1	none
CCOC(=O)c1c(NC(=O)C(C)Sc2cn(CCNC(=O)c3ccc(OC)c(OC)c3)c3ccccc23)sc2c1CCC2 (stereo not given)	DT40 TDP1 no CPT inconclusive, DT40 TDP1 CPT 21µM
CCOC(=O)CN(C(=O)CSc1nnc2c(n1)[nH]c1ccc(OC)cc12)c1ccc(F)cc1	DT40 TDP1 no CPT inconclusive, DT40 TDP1 CPT 20.6µM
O=C(Nc1ccc(C(=O)OCc2cc(=O)n3c4c(sc3n2)CCCC4)cc1)c1ccc(Cl)cc1	DT40 TDP1 no CPT inconclusive, DT40 TDP1 CPT inconclusive
CCc1nc2ccccc2n1CCC(C)C	DT40 TDP1 no CPT 16µM, DT40 TDP1 CPT 26µM
COc1ccc2oc(=O)cc(CN3CCN(Cc4ccccc4)CC3)c2c1	ClpP mod inconclusive, DT40 TDP1 no CPT inconclusive, DT40 TDP1 CPT inconclusive
CC(C)NC(=O)c1cc(C2CCCCN2C(=O)c2cc(C(C)(C)C)nn2C)on1 (stereo not given)	DT40 TDP1 no CPT 13µM, DT40 TDP1 CPT inconclusive (no result: TDP1 block)
COc1cccc(CNS(=O)(=O)c2c(C)[nH]c(C)c2C(=O)N2CCCCC2)c1	DT40 TDP1 no CPT inconclusive, DT40 TDP1 CPT 26µM
O=C(NCc1ccco1)c1ccc(COc2cccc3ccccc23)cc1	ClpP mod 11µM
COc1ccccc1/C=N/NC(=O)C(=O)Nc1ccccc1OC(F)(F)C(F)F	DT40 TDP1 no CPT inconclusive, DT40 TDP1 CPT inconclusive
CC1c2cc3c(cc2CCN1C(=O)c1cccc(F)c1)OCCCO3 (stereo not given)	DT40 TDP1 no CPT inconclusive, DT40 TDP1 CPT 21µM
COc1ccc(-c2[nH]ncc2CN2CCC(O)(c3ccc(Cl)cc3)CC2)cc1	DT40 TDP1 no CPT 10µM, DT40 TDP1 CPT inconclusive (no result: ClpP mod)
Cc1nc2c3cccnc3nn2c(C)c1CCC(=O)NCc1ccccc1	none
Cc1c(N2C(=O)CSC2=S)c(=O)n(-c2ccccc2)n1C	DT40 TDP1 no CPT inconclusive, DT40 TDP1 CPT inconclusive (no result: ClpP mod)

Compound activity deposited in PubChem by National Center for Advancing Translational Sciences (NCATS).
